Reference: ChEMBL document CHEMBL1157539, “Thousands of chemical starting points for antimalarial lead identification” (Nature, 2010)

test system: HepG2; assay: GSK_TCMDC: Percent inhibition of human HepG2 cell line. Test compounds present at 10uM.; assay type: functional

Row | SMILES | Inhibition
1 | O=C(Nc1ccc(N2CCCCC2)c(Cl)c1)c1ccco1 | 0%
2 | O=C(Nc1ccc(Cn2ncc(N3CCCNCC3)c(Cl)c2=O)cc1)Nc1ccc(F)cc1[N+](=O)[O-] | 11%
3 | COc1ccc(-n2ccnc2SCC(=O)Nc2cc(Cl)ccc2OC)c(OC)c1 | 0%
4 | C[C@@H](CC1CCCCC1)OC(=O)N[C@H]1CCN(C#N)C1 | 7%
5 | CCNc1cc(C(=O)N[C@@H](Cc2cc(F)cc(F)c2)[C@H](O)CNCc2cccc(C(F)(F)F)c2)cc(N2CCCCS2(=O)=O)c1.Cl | 1%
6 | O=S(=O)(c1c(Cl)cc(Cl)cc1Cl)N1CCCCC(c2ccc(Cl)cc2)=N1 | 11%
7 | Cc1cccc2nc(-c3cccc(-c4cccc(NC(=O)NCc5ccccc5)c4)c3)[nH]c12 | 12%
8 | C=CCC(C)n1ncc2c3c(N)nc(N)nc3ccc21 (centres undefined) | 66%
9 | COc1cccc(C2CCN(CCN3CCC(NC(=O)c4ccc(-c5ccc(C(F)(F)F)cc5)cc4)CC3)CC2)c1 | 46%
10 | CC(C)(CNC(=O)[C@@H]1CCCN(Cc2ccc(Cl)cc2)C1)c1nc(-c2ccc(Cl)c(O)c2)c(-c2ccncc2)[nH]1.Cl | 66%
11 | Oc1ccc(-c2nc(-c3ccc4oc5ccc(-c6[nH]c(-c7ccc(O)cc7)nc6-c6ccccc6)cc5c4c3)c(-c3ccccc3)[nH]2)cc1 | 0%
12 | Nc1ccc2nc(C=Cc3ccccc3)[nH]c2c1 | 7%
13 | COc1ccc2nccc([C@@H](O)CN3CCC(NCCOc4c(C)cccc4F)CC3)c2c1.O=C(O)C(=O)O | 4%
14 | Cc1cccc2c3c([nH]c12)C1(CCN(Cc2ccccc2)CC1)NC(C(=O)NCc1ccccc1)C3 (centres undefined) | 0%
